From PubChem BioAssay
Only some compounds are listed: those with a hit (about 3.3% of all), similar ones and a draw of the others.
Fh CTSL1 inh: cathepsin L1 inhibition, PFM18AAP counter-screen. recombinant F. hepatica cathepsin L1, Z-Leu-Arg-MCA fluorescence. inhibition, % at 5.96 µM. hit rate 0.49% among 300,000. AID 1906;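 active means inhibition above the mean of all tested compounds plus 3 SD, set per screening campaign, cut at about 17% in these data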;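 further: 0% = plate median of test compound wells and 100% = 1 µM Z-Phe-Ala-diazomethylketone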
Rpn11 block: blocks the human proteasome subunit Rpn11; O00487; human 26S proteasome, Ub4-pepOG fluorescence polarization; 20S core pre-blocked with epoxomicin; inhibition, % at 20 µM; hit rate 0.59% among 360,000;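 active means inhibition at 20 µM, scaled to each plate's controls, above about 33%, limit read from the data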
TPT1 inhibitor: inhibitors of Candida albicans tRNA 2'-phosphotransferase TPT1; recombinant caTPT1, FP RNA substrate dephosphorylation; inhibition, % at 5 µM; hit rate 0.81% among 300,000;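 active means inhibition above the mean of all tested compounds plus 3 SD, set per screening campaign, cut at about 24% in these data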;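 further: plate controls were DMSO alone for no effect and ferristatin control at 100 nM for full effect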
PHOSPHO1 inh: PHOSPHO1 (human) inhibition; Q8TCT1; recombinant PHOSPHO1, absorbance phosphatase assay; inhibition, % at 13.3 µM; hit rate 1.1% among 290,000; in the data active means inhibition above about 60%
Target sequence (Q8TCT1 whole entry, looked up): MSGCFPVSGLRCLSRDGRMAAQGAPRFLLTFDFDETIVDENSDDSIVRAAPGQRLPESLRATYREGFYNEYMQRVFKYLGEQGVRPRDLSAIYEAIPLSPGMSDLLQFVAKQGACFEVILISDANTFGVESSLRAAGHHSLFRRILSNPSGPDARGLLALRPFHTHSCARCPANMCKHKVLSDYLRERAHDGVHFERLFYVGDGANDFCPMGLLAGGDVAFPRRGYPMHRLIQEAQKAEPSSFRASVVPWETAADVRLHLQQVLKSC
HNF4A DNA FP: change in binding of human HNF4 alpha to DNA; AID 1224865; HNF4a-FITC DNA binding, fluorescence polarization, 1 h; activity change, % at 10 µM; hit rate 0.3% among 360,000; in the data active means activity change above about 30%, passing the limit was not always enough
CendR NRP1 mod: modulators of CendR peptide binding to human neuropilin-1 | FAM-RPARPAR peptide binding to NRP-1, fluorescence polarization | inhibition, % at 25 µM | O14786 | hit rate 0.85% among 360,000;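 active means inhibition or corrected inhibition above about 18%, plus a signal ratio from 0.5 to 1.5, limit read from the data, passing the limit was not always enough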
Rpn11 inh conf: Rpn11 inhibition confirmation, single concentration. shares compounds with Rpn11 block. purified human 26S proteasome, Ub4-pepOG fluorescence polarization; proteasome pretreated with epoxomicin. inhibition, % at 20 µM. hit rate 29% among 1,900. AID 602318
MMP-2 inh: counter-screen for RPN11 inhibitors: inhibition of human MMP-2; shares compounds with Rpn11 block; recombinant MMP-2, FRET peptide cleavage fluorescence; inhibition, % at 20 µM; hit rate 4% among 1,900; AID 602330;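 further: human MMP-2 activated beforehand with APMA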
Thrombin FP: thrombin (bovine) inhibition counter-screen. shares compounds with Rpn11 block. bovine thrombin cleavage of Ub4-pepOG, fluorescence polarization. inhibition, % at 20 µM. hit rate 13% among 1,900. AID 602333;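 active means mean inhibition at least 40% at 20 µM, or signal 3 deviations below plate average, so some actives read negative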;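 further: plate controls were thrombin with DMSO for no effect and buffer wells lacking thrombin for full effect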
* hit, by the source's call; · = not tested or not shown. Unless noted, no stated cut-off is given here; in the data, active means inhibition above about 40%; inactive means the rest.

SMILES	Fh CTSL1 inh	Rpn11 block	TPT1 inhibitor	PHOSPHO1 inh	HNF4A DNA FP	CendR NRP1 mod	Rpn11 inh conf	MMP-2 inh	Thrombin FP
Cc1sc2nc(CSCC(=O)N(C)c3ccccc3)[nH]c(=O)c2c1C	2	26	18	9	20	-62	·	·	·
O=Cc1cn(-c2ccccc2)nc1-c1cc2cc(O)ccc2oc1=O	1	111*	7	-14	-10	-47	42*	13	34
CCOc1ccc(S(=O)(=O)N2CCCC(C(=O)NCc3cccnc3)C2)cc1Cl (centres undefined)	1	3	3	23	4	-1	·	·	·
O=C(Cn1cc(C(=O)C2CC2)c2ccccc21)NCc1ccc2c(c1)OCO2	1	1	1	29	1	-4	·	·	·
CC(=O)NCCC(=O)Nc1ccc(F)cc1C	-4	114*	-1	15	22	4	-11	-46	0
CC(=O)Nc1sc(C)c(C)c1C(=O)OCCOc1ccccc1	2	34*	1	-14	-45	-3	-5	-31	-17
COC(=O)c1sc(N2C(=O)C(O)=C(C(=O)c3ccc(C)o3)C2c2cccs2)nc1C (centres undefined)	3	49*	10	38	20	-41	5	12	-26
Cc1cc2nc(CS)[nH]c2cc1C	4	50*	6	-72	35	-69	53*	14	1
CCN(CC)CCOC(=O)c1ccc(N/C=C(/C#N)c2nc(-c3ccc(OC)c(OC)c3)cs2)cc1	2	95*	2	51	207	-12	70*	-93	57*
O=C(c1sccc1Cl)N1CCN(Cc2ccc3c(c2)OCO3)CC1	4	0	-4	-6	-1	9	·	·	·
COc1cc(/C=C2/SC(=S)N(Cc3ccccc3)C2=O)ccc1OCC(=O)O	2	30	10	-2	8	-55	·	·	·
O=C1NC(=S)S/C1=C\c1cc2ccccc2nc1N1CCCCC1	1	54*	2	27	13	-103	74*	11	46*
O=C(CN(Cc1ccc(F)cc1)C(=O)CCC(=O)Nc1nccs1)NCC1CCCO1 (centres undefined)	-1	-5	-3	37	0	5	·	·	·
O=C(NC1CCCCCCC1)NC1CCCCC1	-9	-2	-1	49	-2	9	·	·	·
Cc1cc(SCC(=O)NN)c2cc(Br)ccc2n1	-5	43*	1	-15	3	-10	3	-28	-5
Cc1ccc(NC(=O)Nc2nnc(-c3ccncc3)s2)cc1C	-2	-1	0	-15	-12	-9	·	·	·
O=C(CN1C(=O)C2C3C=CC(C3)C2C1=O)Nc1nc(SCc2ccc(Cl)cc2)n[nH]1 (centres undefined)	-3	112*	0	11	5	4	1	29	4
CCC1CCCCN1CCCNS(=O)(=O)c1ccc2c(c1)oc(=O)n2C (centres undefined)	-2	68*	14	9	6	-39	26	-9	16
CN(C)CCCN(C(=O)/C=C/c1cccs1)c1nc2ccc(F)cc2s1	4	7	1	-5	5	-5	·	·	·
COc1ccc(C(=O)NCC(=O)OCC(=O)c2ccc3c(c2)NC(=O)CO3)cc1OC	-24	4	0	-2	4	-4	·	·	·
O=C(Nc1cccc(S(=O)(=O)N2CCOCC2)c1)C1CCCN(C(=O)c2ccc(Cl)cc2)C1 (centres undefined)	-3	0	-3	25	1	9	·	·	·
COc1ccc(CCn2c(N)c(C(=O)NCc3ccco3)c3nc4ccccc4nc32)cc1	-2	41*	4	7	9	-21	-2	31	25
O=C(CCc1c[nH]c2ccccc12)OCc1cccc([N+](=O)[O-])c1	-2	2	-3	31	1	-3	·	·	·
Cc1occc1-c1nnc(SCC(=O)NCCc2ccccc2)n1Cc1ccccc1	0	85*	6	45	6	3	13	-23	11
